Usually remaining activity stands for the signal under treatment as a percentage of the control signal.

Molecules are shown by their SMILES. Values without a mark were called inactive. The source made the active and inactive calls. Rule as the data show it: active = remaining activity below about 50%; inactive = the rest.

The target of this test is Phospholipase D2 (Homo sapiens) (UniProt O14939). Briefly: cellular phospholipase D2 activity inhibition – cell-based, HEK293, single concentration (AID 602143).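 Also: tested at 200 nM.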 As to conditions: HEK293 cellular PLD2 activity, percent of control; hits give low values.
Sequence of Phospholipase D2 (Homo sapiens) (O14939 whole entry, looked up): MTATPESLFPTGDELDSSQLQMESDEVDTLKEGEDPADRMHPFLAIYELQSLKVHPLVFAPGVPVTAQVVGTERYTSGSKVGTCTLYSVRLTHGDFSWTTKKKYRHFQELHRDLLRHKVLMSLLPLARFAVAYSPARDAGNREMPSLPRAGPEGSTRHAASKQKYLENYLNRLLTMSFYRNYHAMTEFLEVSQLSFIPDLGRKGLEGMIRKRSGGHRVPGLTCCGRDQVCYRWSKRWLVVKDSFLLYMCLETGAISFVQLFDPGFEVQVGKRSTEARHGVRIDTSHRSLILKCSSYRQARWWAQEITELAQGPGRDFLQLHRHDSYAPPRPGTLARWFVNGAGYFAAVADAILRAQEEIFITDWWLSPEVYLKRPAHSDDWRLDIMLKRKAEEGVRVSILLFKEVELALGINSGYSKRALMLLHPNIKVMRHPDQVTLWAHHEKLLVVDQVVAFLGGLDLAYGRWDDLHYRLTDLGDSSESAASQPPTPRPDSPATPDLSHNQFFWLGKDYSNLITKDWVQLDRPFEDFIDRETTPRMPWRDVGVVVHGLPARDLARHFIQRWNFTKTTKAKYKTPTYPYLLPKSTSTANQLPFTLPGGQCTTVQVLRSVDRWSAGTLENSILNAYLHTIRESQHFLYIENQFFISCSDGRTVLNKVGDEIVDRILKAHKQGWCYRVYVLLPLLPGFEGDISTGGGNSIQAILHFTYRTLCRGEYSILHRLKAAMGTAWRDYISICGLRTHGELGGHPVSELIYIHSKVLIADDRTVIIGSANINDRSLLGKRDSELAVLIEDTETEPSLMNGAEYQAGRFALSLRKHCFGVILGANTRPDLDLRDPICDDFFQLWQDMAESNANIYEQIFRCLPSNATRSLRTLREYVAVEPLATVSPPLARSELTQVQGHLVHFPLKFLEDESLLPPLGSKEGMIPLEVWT
Sequence of Phospholipase D2 (Homo sapiens) (O14939 whole entry, looked up): as above
On to `Cn1c(C2CCN(CC3(N)CCCC3)CC2)nc2ccccc21` (tested in a mixture with another compound), for which the remaining activity is 118%. In the case of `C[C@@H](CN1CCC(n2c(=O)[nH]c3cc(-c4cccnc4)ccc32)CC1)NC(=O)[C@H]1C[C@@H]1c1ccccc1` it was 72.1%. The result for `C[C@@H](CN1CCC2(CCc3ccccc32)CC1)NC(=O)c1ccc2ccccc2c1` reads 104%; that for `O=C(NCCN1CCC(n2c(=O)[nH]c3ccccc32)CC1)c1cccc(Cl)n1`, 75.4%; that for `O=C(N[C@@H](Cc1ccccc1)CN1CCC(n2c(=O)[nH]c3ccccc32)CC1)c1cnc2ccccc2c1`, 60.2%. Consider `C[C@@H](CN1CCC2(C=Cc3ccccc32)CC1)NC(=O)c1cnc2ccccc2c1`, for which the remaining activity was 77.4%. Regarding `O=C(c1ccc2ccccc2c1)N1CCC(n2c(=O)[nH]c3cc(Cl)ccc32)CC1`, the remaining activity was 77.7%.

Consider `O=C(NCCN1CCC(n2c(=O)[nH]c3ccccc32)CC1)C1CCc2ccccc2C1` (stereo not drawn), for which the remaining activity is 103%. For `NCCN1CCC(n2c(=O)[nH]c3cc(Cl)ccc32)CC1` (tested in a mixture with another compound), the remaining activity is 83.1%. In the case of `Cc1cc(C)c(S(=O)(=O)NCCN2CCC(n3c(=O)[nH]c4ccccc43)CC2)c(C)c1`, the remaining activity is 98.8%. The result for `O=C(NCCN1CCN(c2ccncc2)CC1)c1cc2cc(F)ccc2[nH]1` reads 65.5%. In the case of `O=C1c2ccccc2C(=O)N1CCN1CCC(n2c(=O)[nH]c3ccccc32)CC1` it was 87.7%; in that of `O=C(CCN1CCC(n2c(=O)[nH]c3ccccc32)CC1)NCc1ccc(Cl)cc1`, 85.2%; in that of `O=C(NCCN1CCC(n2c(=O)[nH]c3ccccc32)CC1)Nc1cccc(C(F)(F)F)c1`, 131%. The result for `O=C(NCCN1CCC(n2nnc3ccccc32)CC1)c1cnc2ccccc2c1` reads 77.7%. In the case of `Cc1ccc(NC(=S)NCCN2CCC(n3c(=O)[nH]c4ccccc43)CC2)cc1`, the remaining activity was 146%.

As for `O=C(NCCN1CCN(c2ccncc2)CC1)c1ccc2ccccc2c1`, the remaining activity is 110%.

In the case of `C[C@@H](CN1CCC(n2c(=O)[nH]c3ccccc32)CC1)NC(=O)c1cccnc1`, the remaining activity was 97.3%. In the case of `O=C(NCCN1CCC(n2c(=O)[nH]c3ccccc32)CC1)c1cc([N+](=O)[O-])cc([N+](=O)[O-])c1` it was 102%; in that of `O=C1c2ccccc2C(=O)N1CCCNc1ccc2ccccc2c1`, 91.8%.

Turning to `C[C@@H](CN1CC=C(n2c(=O)[nH]c3ccccc32)CC1)NC(=O)c1ccc2ccccc2c1`, the remaining activity was 15.3% (active). The result for `CN(CCN1CCC(n2c(=O)[nH]c3ccccc32)CC1)C(=O)c1ccc2ccccc2c1` reads 101%; that for `C[C@H](N)CN1CCC(c2nc3ccccc3n2C)CC1` (tested in a mixture with another compound), 81.2%; that for `O=C(NCCN1CCC(n2c(=O)[nH]c3ccccc32)CC1)c1cc2ccccc2c2ccccc12`, 51.2%. The result for `C[C@@H](CN1CC=C(n2c(=O)[nH]c3ccccc32)CC1)NC(=O)[C@H]1C[C@@H]1c1ccccc1` reads 74.4%; that for `Cc1ccc(C(=O)N[C@@H](C)CN2CCC(n3c(=O)[nH]c4cc(Br)ccc43)CC2)cc1`, 74%; that for `O=C(NCCN1CCC2(CC1)CNc1ccccc12)c1cnc2ccccc2c1`, 90%. The result for `Nc1cccc(Cl)c1C(=O)NCCN1CCC(n2c(=O)[nH]c3ccccc32)CC1` reads 59.2%.

For the origin of these results see PubChem BioAssay AID602143 (Vanderbilt Specialized Chemistry Center, 2011).
